The panel holds about 83,000 compounds, 20% with a hit somewhere; the sample as a whole holds those more often.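 Interpretation: 100, growth as untreated; towards 0, rising growth inhibition; 0, no net growth; 0 to -100, cell death. Compounds scoring below 10 were considered active.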 Calls of active or inactive are those of the source.
Tested on: HL-60(TB) leukemia
Test: NCI-60 one-dose screen, 48 h (100 = growth as untreated, 0 = no growth, -100 = all killed)
Details: 10 µM unless noted

SMILES | growth
O=C1/C(=C/c2ccc(O)cc2O)N=C2SCCCN12 | 100% (inactive)
O=C(CCl)Nc1ccccc1SCc1cc(Cl)cc2c1OCOC2 | 49.4% (inactive)
CCCCCCCCOc1ccc(/C=N/Nc2cc(C)nc3ccc(Cl)cc23)cc1 | 13.5% (inactive)
CCOC(=O)N/N=C/c1ccc(OC)c(OC)c1 | 108% (inactive)
O=c1c(N=Nc2nccs2)c(-c2ccccc2)[nH]n1-c1nc(-c2ccccc2)cs1 | 15.8% (inactive)
O=C1/C(=C/c2ccc(Cl)cc2)COc2ccc(O)c(O)c21 | -11.7% (active)
O=Cc1c(O)c2ccccc2[nH]c1=O | 126% (inactive)
CCc1[nH]nc(-c2ccc(OC)cc2)c1-c1ccccc1OCCN(CC)CC | 92.8% (inactive)
C=C(C[C@](O)(C(=O)/C=C/c1ccc(Cl)cc1)C(=O)OC)c1ccccc1 | 59.2% (inactive)
O=C1/C(=C\c2cn(C(=O)c3ccc(Cl)cc3)c3ccccc23)c2ccccc2N1c1c(Cl)cccc1Cl | 103% (inactive)
Nc1ccc(-c2nn3c(CCC(=O)c4nc5ncccc5[nH]4)nnc3s2)c(O)c1 | 107% (inactive)
CCCCn1cnc2c(Sc3c([N+](=O)[O-])ncn3C)nc(N)nc21 | 54.3% (inactive)
CC(=Nc1ccccc1)C1=C(O)C(Cc2ccc(O)cc2)NC1=O (stereo not given) | -51.5% (active)
O=C(Nc1ccc2cc3ccc(NC(=O)NC4CCCCC4)cc3nc2c1)NC1CCCCC1 | 99.3% (inactive)
Cc1nn(Cc2ccccc2)cc1C(=O)Nc1sc2c(c1C(N)=O)CCC(=O)C2 | -4.39% (active)
